Data from PubChem BioAssay (NCI).
The panel holds about 79,000 compounds, 15% with a hit somewhere; the sample as a whole holds those more often. No stated cut-off is given here; in the data, active means growth inhibition above about 70%; inactive means the rest.

Columns and labels:
[1] = NCI Yeast Anticancer Drug Screen. Data for the rad50 strain (AID 155);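 further: 0% = growth of vehicle-only cultures of the same strain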; details: S. cerevisiae rad50 strain growth inhibition; at 50.0 µM; active compounds read high
In short: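 DNA repair mutant yeast, compound exposure, growth read-out; inhibition is taken relative to vehicle.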

[2] = NCI Yeast Anticancer Drug Screen. Data for the mec2-1 strain (AID 157); details: S. cerevisiae mec2-1 strain, at 50.0 µM, active compounds read high
In short: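 Each compound was tested on mec2-1 yeast, a strain altered in DNA damage repair or cell cycle control. Growth inhibition is reported relative to vehicle.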

[3] = NCI Yeast Anticancer Drug Screen. Data for the sgs1 mgt1 strain (AID 161);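 further: 0% = growth of cultures given vehicle only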; details: S. cerevisiae sgs1 mgt1 strain, at 50.0 µM, active compounds read high
In short: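 Mutant yeast exposed to compound; growth scored against vehicle-only wells.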

[4] = NCI Yeast Anticancer Drug Screen. Data for the cln2 rad14 strain (AID 165);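 further: 0% = growth equal to vehicle treated cultures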; details: S. cerevisiae cln2 rad14 strain, at 50.0 µM, active compounds read high
In short: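 Test compounds were added to cln2 rad14 yeast cultures; inhibition of growth was then determined by comparison with vehicle treatment.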

[5] = NCI Yeast Anticancer Drug Screen. Data for the bub3 strain (AID 167); details: S. cerevisiae bub3 mutant strain, at 50.0 µM, active compounds read high
In short: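 In this screen, a yeast mutant lacking normal mitotic checkpoint function is challenged with compound. Relative growth versus vehicle gives the inhibition value.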

[6] = NCI Yeast Anticancer Drug Screen. Data for the mlh1 rad18 strain (AID 175); details: S. cerevisiae mlh1 rad18 strain growth inhibition; at 50.0 µM; active compounds read high
In short: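 Inhibition values reflect reduced growth of mutant yeast versus vehicle-treated controls following compound exposure; the mutations affect DNA damage repair.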

Measured: growth inhibition

CCCCCCCCCCCCCCCCCCCCCCCCCCCCCCCCCCCCSC(=N)N
inactive: [1] 8.25% | [2] 0.45% | [3] 3.8% | [4] -7.05% | [5] -0.25% | [6] 12.8%

CCc1ccc(COC(=O)NC)nc1
inactive: [1] 38% | [2] -0.75% | [3] 4% | [4] -18% | [5] -0.2% | [6] 19.6%

CC1C(c2ccccc2)=NN(C)c2ccccc21 (stereo not given)
inactive: [1] 19.6% | [2] 0.6% | [3] 3.7% | [4] -28.1% | [5] 8.45% | [6] 21.8%

Clc1ccc2c(c1)nnn2OC1CCCC1
inactive: [1] 10.4% | [2] -3.7% | [3] -11.1% | [4] -24.9% | [5] -10.8% | [6] -6.8%

Cc1cc2[nH]c3c(C#N)c(O)c(C(C)C)c(=O)n3c2cc1C
inactive: [1] -1.05% | [2] 7.8% | [3] 11.6% | [4] 1.35% | [5] 10.8% | [6] 11.2%

COC(=O)C(CC(=O)Nc1ccc(Cl)c(Cl)c1)C(=O)C(=O)Nc1ccc(Cl)c(Cl)c1 (stereo not given)
inactive: [1] -36.2% | [2] -15.6% | [3] -34% | [4] 6.6% | [5] -3.25% | [6] -10.7%

O=C(C[n+]1cccc2cccc(O)c21)c1ccc2ccccc2c1
inactive: [1] 6.6% | [2] 7.6% | [3] 18.8% | [4] 26.6% | [5] 1.15% | [6] 2.7%

O=C(Nc1cccc(Cl)c1)c1ccc(Cl)cc1
inactive: [1] 2.95% | [2] 24.2% | [3] 7.75% | [4] -12.9% | [5] 26.7% | [6] 4.3%

CCOC(=O)NN(C(=O)OCC)C(=C(c1ccccc1)N1CCOCC1)N(NC(=O)OCC)C(=O)OCC
inactive: [1] 6.3% | [2] 5.6% | [3] -2.7% | [4] 31.1% | [5] -2.25% | [6] 10.8%

CC(NC(=O)C(Cc1ccccc1)NC(=O)OCc1ccccc1)C(=O)NC1C(CO)OC(n2cnc3c(N)ncnc32)C1O (stereo not given)
inactive: [1] 15.3% | [2] -3.9% | [3] -2.1% | [4] -1.1% | [5] -2.5% | [6] 16.5%

CCc1ccc(N=Cc2cc(OC)c(OC)c(OC)c2)cc1
inactive: [1] -4.2% | [2] 16.4% | [3] 29.4% | [4] 4.75% | [5] 14.2% | [6] -6.45%

CN(C)CCCOc1ccc(/C=C2/CCC/C(=C/c3ccc(OCCCN(C)C)cc3)C2=O)cc1
inactive: [1] 22.6% | [2] 14.8% | [3] 19.8% | [4] 26.1% | [5] 18.7% | [6] 3.35%

N=c1ccc2ccccc2n1O
inactive: [1] 10.6% | [2] -3.85% | [3] -4.2% | [4] -49.1% | [5] 7.2% | [6] -7.9%

OCC[N-]CC[N-]CCO.[Cl][Co][Cl]
inactive: [1] 27.8% | [2] 32.1% | [3] 32.7% | [4] 22.9% | [5] 36.6% | [6] 35.2%

Cn1c(=O)cc(CCl)c2ccccc21
inactive: [1] 26.9% | [2] 26.6% | [3] 44% | [4] 28.4% | [5] 31.7% | [6] 52%

COc1ccc(CN2C(=S)SC(c3ccc(Cl)cc3)N2c2ccc(OC)cc2)cc1 (stereo not given)
inactive: [1] -25.1% | [2] -19.6% | [3] -9.2% | [4] -37% | [5] -1.35% | [6] -19.8%

CC(C)(C)NC(=O)CCC1C(C(=O)NC(C)(C)C)C2(Cl)C(Cl)=C(Cl)C1(Cl)C2(Cl)Cl (stereo not given)
inactive: [1] 6.2% | [2] 12% | [3] 1.6% | [4] 9.8% | [5] 15.6% | [6] -2.05%

CCCCC1(CCO)C(=O)N=C(N)NC1=O (stereo not given)
inactive: [1] -15% | [2] -3.85% | [3] -8.05% | [4] -22.9% | [5] -5.6% | [6] -15.8%

CC(=O)OCCC(=O)Nc1cc([N+](=O)[O-])ccc1OCc1ccccc1
inactive: [1] 7.05% | [2] 1.6% | [3] -6.45% | [4] -3.8% | [5] 3.65% | [6] -16%

c1ccc(C2CCOCO2)cc1 (stereo not given)
inactive: [1] 14.4% | [2] 15.7% | [3] 15.8% | [4] 12.2% | [5] 5.7% | [6] 24.2%

O=C(O)C(=Cc1ccc(-c2ccc([N+](=O)[O-])cc2)o1)C(=O)O
inactive: [1] 6.95% | [2] 0.7% | [3] -12.8% | [4] 29.9% | [5] 15.8% | [6] 12.4%

CC(=O)OCC1OC(n2cc(C)c(=O)[nH]c2=O)C(NC(=O)C(Cl)(Cl)Cl)C(OC(C)=O)C1OC(C)=O (stereo not given)
inactive: [1] 6.3% | [2] -4.6% | [3] 2.75% | [4] 0% | [5] 0% | [6] 2.3%

Cc1ccc(S(=O)(=O)CCN2CCOCC2)cc1
inactive: [1] 15.3% | [2] -3.15% | [3] 5% | [4] -32.3% | [5] 5.85% | [6] 2.8%

COc1cc(NCCCCCCNCC(C)C)c2nccc(C)c2c1
inactive: [1] 53.1% | [2] 44.5% | [3] 62.8% | [4] 18.1% | [5] 37.6% | [6] 21.6%

O=C(Nc1ccc(Cl)cc1)Nc1nnc2nc(CC(=O)c3ccccc3)c(=O)[nH]n12
inactive: [1] 15.7% | [2] 1.1% | [3] 11.9% | [4] -19% | [5] -21.9% | [6] 1.1%

CSc1ccc(C(=NO)c2ccc(SC)cc2)cc1
inactive: [1] -11.4% | [2] 17.8% | [3] -1.3% | [4] -0.85% | [5] -8.5% | [6] -11.7%

CCOC(=O)c1ccccc1OCc1ccccc1
inactive: [1] 13.3% | [2] 15.2% | [3] 5.75% | [4] -5.9% | [5] 51.8% | [6] 14.9%

CCC(C)NC(=O)Nc1ccccc1 (stereo not given)
inactive: [1] 13.3% | [2] 8.95% | [3] -0.65% | [4] 3.9% | [5] -2.45% | [6] 6.35%

O=CNNC(=O)Nc1cccc2ccccc12
inactive: [1] -29.9% | [2] -8.85% | [3] -20% | [4] -5.75% | [5] -32.1% | [6] -25.5%

Cc1ccc(N=Nc2c(O)c(S(=O)(=O)O)cc3cc(S(=O)(=O)O)ccc23)c(C)c1
inactive: [1] 8.55% | [2] -19.6% | [3] -13.8% | [4] 6.3% | [5] -14% | [6] 2.55%

O=C1[C@H]2ON(c3ccccc3)C(c3ccc(Cl)cc3)[C@H]2C(=O)N1c1ccc(Cc2ccc(N3C(=O)[C@@H]4ON(c5ccccc5)C(c5ccc(Cl)cc5)[C@@H]4C3=O)cc2)cc1 (stereo not given in full)
inactive: [1] 1.75% | [2] 8.6% | [3] 0.2% | [4] 26.4% | [5] 21.4% | [6] 7.6%

Cc1csc2nc(-c3ccccc3)[nH]c(=S)c12
inactive: [1] 5.5% | [2] 6.4% | [3] 10.9% | [4] -22.8% | [5] -4.8% | [6] 6.75%

Cc1cc(C)c(C2[C@H]3C(=O)N(c4ccc(Cc5ccc(N6C(=O)[C@@H]7ON(c8ccccc8)C(c8c(C)cc(C)cc8C)[C@@H]7C6=O)cc5)cc4)C(=O)[C@H]3ON2c2ccccc2)c(C)c1 (stereo not given in full)
inactive: [1] 27.6% | [2] 31.8% | [3] 19.8% | [4] 25.2% | [5] 29.4% | [6] 24.2%

C/C(CCc1ccccc1)=N\Nc1ccc([N+](=O)[O-])cc1[N+](=O)[O-]
inactive: [1] -31.9% | [2] -44.6% | [3] -2.9% | [4] -17% | [5] -17.4% | [6] -19.4%

CCO/C(O)=c1/s/c(=C(\C#N)c2nc3ccccc3[nH]2)n(-c2ccccc2)c1=N
inactive: [1] 11.6% | [2] 3.4% | [3] 2.3% | [4] -37.9% | [5] -20.4% | [6] -26.8%

C=CCS(=O)CC(NC(=O)c1ccccc1)C(=O)O (stereo not given)
inactive: [1] -32% | [2] -3.75% | [3] 20.6% | [4] -15.4% | [5] 4.1% | [6] -13.4%

C[C@@H](Oc1ccc(Oc2cnc3ccc(Cl)cc3n2)cc1)C(=O)O
inactive: [1] 15.8% | [2] 5.4% | [3] 4.2% | [4] 37.8% | [5] 15.2% | [6] 3.95%

COc1cc(N=Nc2c(Cl)cc([N+](=O)[O-])cc2Cl)c(OC)cc1N=Nc1ccc(N)nc1N
inactive: [1] 23.4% | [2] 28% | [3] 7.05% | [4] 5.9% | [5] 3.85% | [6] 9.45%

O=C1CSC(c2ccc([N+](=O)[O-])cc2)N1c1nc(-c2ccc3c(c2)CCCC3)cs1 (stereo not given)
inactive: [1] 32.1% | [2] 2.85% | [3] 21.1% | [4] 9.3% | [5] 1% | [6] 31.5%

BrC1CC1(c1ccccc1)c1ccccc1 (stereo not given)
inactive: [1] 0.1% | [2] 0.35% | [3] -3.5% | [4] -6.4% | [5] 3.65% | [6] -0.3%
